Screening results as filed in PubChem.
VACV E9 pol inh: inhibitors of vaccinia virus processive DNA synthesis (E9 polymerase) | AID 493162 | in vitro processive DNA synthesis, absorbance read-out; stronger effect = lower value | normalized absorbance, % (no concentration beside the values) | actives 0.94% (n = 46,000); in the data active means normalized absorbance mostly below about 85%, no sharp cut-off; inactive means mostly above about 86%
Numbers without * were called inactive. The entries come from a sample that favours hits as a whole.

SMILES	VACV E9 pol inh
O=C(N1N=CCC1c1ccccc1)C12CC3CC(CC(C3)C1)C2 (configuration not stated)	100.4
NC(=O)NC(=O)Cc1ccccc1	101.6
Cc1ccc(N2CS(=O)/C(=C/Nc3ccc(Cl)cc3)C2=O)cc1 (configuration not stated)	85.6
NS(=O)(=O)c1ccc(NC(=O)CC2SC(=O)NC2=O)cc1 (configuration not stated)	99.6
CCc1nc2ccccc2n1C(=O)CCCC(=O)O	101.9
CCOC(=O)c1ccccc1NC(=O)N1CCC(CN2CCCC2)CC1	102.4
Oc1ccccc1C=Nc1ccc(-c2nc3ccccc3s2)cc1	100.0
Cn1cnnc1SCC(=O)Nc1ccc(Cl)cc1C(F)(F)F	92.9
N#CCc1ncc(CSc2nnnn2-c2ccccc2)s1	99.7
OC(COc1ccccc1Br)CN1CCNCC1 (configuration not stated)	96.8
Clc1cccc(-n2cc(-c3ccccc3)c3c(NCC4CCCO4)ncnc32)c1 (configuration not stated)	101.5
COc1ccc(Cc2nc(-c3ccc(Br)cc3)no2)cc1	94.5
COC(=O)c1c2c(n3ccccc13)C(=O)c1ccccc1C2=O	61.8*
Cc1ccc(C)n1C(CC(=O)O)C1CCCCC1 (configuration not stated)	70.3*
O=C(/C=C/c1ccccc1)Nc1nc(-c2ccccc2)cs1	86.8
COc1ccc(Nc2nc(N3CCN(CCO)CC3)nc3c2cnn3C)cc1Cl	38.3*
CC1(C)C=Cc2c(c3occc3c3oc(-c4ccccc4)cc(=O)c23)O1	80.2
O=C(Nc1nc2ccc(Cl)cc2s1)C1COc2ccccc2O1 (configuration not stated)	100.1
O=C(O)c1ccccc1SC/C=C/c1ccccc1	82.6*
O=C(NCC1CCCO1)Nc1ccc(Cl)cc1 (configuration not stated)	79.5
COc1cc(C(=O)NCc2ccc(OCCN(C)C)cc2)cc(OC)c1OC	100.6
CCOC(=O)c1ccc(N2N=C(C(F)(F)F)/C(=C/C=C/c3ccco3)C2=O)cc1	99.6
COc1ccc(-c2cc(=Nc3ccc(C)cc3C)c3cc(O)ccc3o2)cc1	99.9
CN(C)C(=O)C12CCC(C)(C(=O)C1)C2(C)C (configuration not stated)	100.1
COc1ccc(C2=C(C)C(c3cccs3)c3ccccc3O2)cc1 (configuration not stated)	99.7
SMILES	VACV E9 pol inh
Cc1ccc(NN)cc1	65.0*
O=C(Cn1nc(Cc2ccncc2)c2ccccc2c1=O)NCc1ccccc1	103.2
CN1CCCC(OC(=O)c2ccco2)C1 (configuration not stated)	102.4
Nc1ccccc1SCC(=O)N1CCc2ccccc21	78.7*
CCOC(=O)c1c(C)n(-c2ccc(OC)cc2)c2ccc(OC)cc12	99.6
O=c1oc(-c2ccc(Cl)cc2)nnc1-c1ccccc1	97.9
C=CCSc1nc2ccccc2c(=O)n1-c1ccccc1	99.0
c1ccc(-c2nn3c(-c4ccccc4)nnc3c3ccccc23)cc1	91.7
Cc1nc2c3ccccc3n3c(CCCC(=O)NCCc4ccc(Cl)cc4)nnc3n2n1	89.9
CN(C)CC(O)Cn1c2ccc(Cl)cc2c2cc(Cl)ccc21 (configuration not stated)	27.3*
CC(C)OC(=O)CSc1ncnc2scc(-c3ccccc3)c12	102.9
CC1CC(=O)c2cnc(N3CCc4ccccc43)nc2C1 (configuration not stated)	100.3
CCCNC(=O)Nc1ccc(OC(F)(F)F)cc1	94.0
CC1(C)Cc2ccccc2/C(=C/C(=O)Nc2ccccc2)N1	86.2*
CN(C)C=NC(=S)c1ccc(-c2cccs2)s1	77.8*
C=CCn1c(O)c(C2=c3cc(Br)ccc3=NC2=O)c2ccccc21	99.9
COc1cccc(C=Nc2cccc(C(=O)O)c2C)c1O	93.6
O=C(/C=C/c1ccccc1)NCCSc1c[nH]c2ccccc12	99.1
CC(C)CCNC(=O)c1cc(Sc2ccc(F)cc2)nc2ccccc12	91.0
O=C1Nc2ccccc2O/C1=C\c1ccccc1	105.9
CCCN=c1cc(-c2ccccc2)oc2ccc(C)cc12	42.5*
Oc1ccc(Br)cc1C=NCC12CCC3CC(CC(C3)C1)C2	100.1
O=C1CC(c2ccccc2)c2c(ccc3ccccc23)N1 (configuration not stated)	83.5*
COc1cccc(C(=O)CCN2CCC(c3ccccc3)C2)c1 (configuration not stated)	99.8
O=C(CSc1c[nH]c2ccccc12)N1CCc2ccccc21	99.8
SMILES	VACV E9 pol inh
Cc1cc(-c2ccccc2)[n+]2nc(N)sc2n1	99.8
COc1ccc(C2=NS(=O)(=O)N(C)C(C(=O)N3CCC(C)CC3)=C2)cc1OC	103.6
O=C1CCC(c2ccccc2)CC1	66.5*
CC1(C)NC(=S)N(c2nc3ccccc3s2)N1	82.0
CC1(C)CC(=O)c2cc(OCC(=O)NCc3ccccc3)ccc2O1	99.7
CC(C)N1CCc2c(sc(NC(=O)C(C)(C)C)c2C#N)C1	100.3
Cc1n[nH]c(C)c1Sc1nccc(-c2cccnc2)n1	106.0
Cc1[nH]c2ccccc2c1SCC(=O)NCc1ccco1	99.7
CCC(=O)c1ccc(OC(=O)c2ccc(N(CC)CC)cc2)cc1	99.4
CCOC(=O)c1c(C)n(Cc2ccccc2)c2ccc(O)cc12	101.6
O=C1NC(=S)SC1CNc1ccccc1 (configuration not stated)	96.3
O=C(NCC1CCCO1)c1cc2c(s1)CCC2 (configuration not stated)	102.6
COc1ccc2c(C)cc(SCc3c(C)noc3C)nc2c1	86.7
COc1cc(/C=C2/SC(=NCc3ccccc3)N(Cc3ccccc3)C2=O)cc(OC)c1OC	99.5
COC(=O)COc1c(C)cc(Br)cc1Br	98.0
COC(=O)/C=C\C(=O)Nc1ccc(NC(C)=O)cc1	100.9
COC(=O)[C@@]1(O)CC2OC1(C)n1c3ccccc3c3c4c(c5c6ccccc6n2c5c31)C(=O)NC4 (some centres not stated)	98.1
CN1CN=C(SCc2cccc(C#N)c2)NC1	76.1*
CCOc1ccc(NC(=O)C2CCN(S(=O)(=O)c3cnc[nH]3)CC2)cc1	94.0
C=CCOc1ccccc1CNc1ncn[nH]1	84.1
Cn1c(CCCNC(=O)Cc2ccccc2)nc2ccccc21	100.0
O=C(O)c1ccc(Nc2nc(-c3ccc(Cl)c(Cl)c3)cs2)cc1	102.4
CCn1cc(C(=O)O)c(=O)c2cnc(N3CCNCC3)nc21	97.7
Cn1c(=O)c(-c2nc(-c3ccccc3)cs2)cn(-c2ccccc2)c1=O	98.2
CCc1ccc(NC2c3ccccc3C(=O)N2c2ccccc2C)cc1 (configuration not stated)	91.6
Cc1ccc(C)n1-c1sccc1C(=O)O	22.0*
Nc1cccc(NC(=O)CCC(=O)O)c1	72.1*
